Compounds with a hit are over-represented: about 1.3% of the library has one in this group of screens.
SRC2 inh = inhibits human steroid receptor coactivator 2; Q15596; HEK293 GAL4-SRC2 luciferase reporter, luminescence; inhibition, % at 9 µM; 0.17% of 370,000 active; AID 651957;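 active means inhibition above the mean inhibition of all tested compounds plus 3 SD, set per campaign, cut at about 52% in these data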;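 further: 0% = DMSO treated cells and 100% = cells given Gossypol at 36 µM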
SRC3 inh = human NCOA3 inhibition. inhibition, % at 3.6 µM. 0.17% of 360,000 active. HEK293 GAL4-SRC3 luciferase reporter, luminescence;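 active means inhibition above a per-campaign cutoff, the mean of all compounds plus 3 SD, cut at about 60% in these data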;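 further: 0% = DMSO-treated cells and 100% = gossypol-treated cells at 36 µM; higher means less SRC3-driven luciferase light from the GAL4 reporter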
Gli-Sufu block = blocks Gli-Sufu signaling in a luciferase reporter; Sufu-KO-LIGHT fibroblasts, Gli luciferase reporter luminescence; inhibition, % at 5 µM; 0.74% of 340,000 active; AID 588413;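 active means inhibition above about 55%, limit read from the data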;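 further: 0% = DMSO-treated cells and 100% = wells with medium but no cells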
NR5A2 inv ag = inverse agonists of human LRH-1 (NR5A2). O00482. HEK293T StAR-luciferase reporter, LRH-1 transfected, 24 h. inhibition, % at 3.6 µM. 0.13% of 360,000 active;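 active means inhibition above the mean inhibition of all tested compounds plus 3 SD, cut at about 73% in these data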;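 further: 0% = DMSO wells and 100% = reporter-only cells lacking LRH-1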
SRC1 inh = inhibits human SRC1 coactivator. Q15788. HEK293 GAL4-SRC1 luciferase reporter, luminescence. inhibition, % at 3.6 µM. 0.12% of 360,000 active. AID 588354;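 active means inhibition above the campaign mean plus 3 SD, with each screening campaign given its own cutoff, cut at about 60% in these data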;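 further: 0% = DMSO treated cells and 100% = gossypol at 36 µM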
COUP-TFII inh = blocks human COUP-TFII nuclear receptor | P24468 | HEK293T NGFI-A luciferase reporter, luminescence | inhibition, % at 8.6 µM | 0.7% of 370,000 active;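 active means inhibition above a per-plate cutoff, mean inhibition of test wells between control levels plus 3 SD, cut at about 38% in these data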;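 further: cells cotransfected with COUP-TFII expression vector driving the NGFI-A reporter; 0% = median of COUP-TF2 test wells and 100% = reporter-only cells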
Gal4-VP16 ctr = inhibits VP16 reporter, flagging COUP-TFII antagonist hits; AID 687007; HEK293 Gal4-VP16 luciferase reporter, luminescence; inhibition, % at 8.5 µM; shares compounds with COUP-TFII inh; 25% of 2,500 active; in the data active means inhibition above about 13%
NR2F2 inh conf = COUP-TFII (NR2F2) inhibition, confirmation assay; HEK293 NGFI-A luciferase reporter, luminescence; AID 687008; inhibition, % at 8.5 µM; 45% of 2,500 active; shares compounds with COUP-TFII inh;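 active means mean inhibition over three repeats above a set limit taken from the earlier primary screen, cut at about 38% in these data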;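 further: 100% = cells given the luciferase reporter alone without the COUP-TF2 vector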
The depositor's hits bear a star; · = no result shown.

SMILES | SRC2 inh | SRC3 inh | Gli-Sufu block | NR5A2 inv ag | SRC1 inh | COUP-TFII inh | Gal4-VP16 ctr | NR2F2 inh conf
Cc1cc(C(=O)NC2CCCc3c2cnn3-c2ccc(C)c(C)c2)n(C)n1 (stereo unspecified) | -9 | 42 | 81* | 51 | 8 | 66* | 2 | 69*
O=S(=O)(c1ccccc1Cl)N1CCCC1c1nc(-c2ccccc2Cl)no1 (stereo unspecified) | 8 | 8 | -4 | 3 | 0 | 11 | · | ·
COCC(C)n1c(-c2ccc3c(c2)NC(=O)CO3)csc1=Nc1ccc(OC(F)F)cc1 (stereo unspecified) | 28 | 24 | -5 | 39 | 20 | 48* | 16* | 56*
CC(=O)Nc1ccc(S(=O)(=O)N(C)Cc2ccccc2)cc1 | -23 | -3 | -7 | 6 | -14 | 4 | · | ·
O=C(O)Cc1coc2cc3c(cc12)CCC3 | -6 | -3 | 1 | -11 | -6 | -17 | · | ·
C[C@@H]1CN(C(=O)OC(C)(C)C)CCN1c1ccc(Br)c(C#N)c1 | 32 | · | · | · | · | 22 | · | ·
COc1ccc(OCC(=O)Nc2ccc3c(c2)nc(CCN2CCN(c4ccccn4)CC2)n3C)cc1 | -13 | 10 | · | 2 | 5 | 26 | · | ·
COc1ccc(NC(=O)C2Cc3c(-c4ccccc4Oc4ccccc4)ccnc3O2)cn1 (stereo unspecified) | -11 | 5 | · | -1 | 17 | 30 | · | ·
Cc1c(C)n(C)c2ccc(C(=O)NCCCN3CCN(c4ccccc4F)CC3)cc12 | 6 | -4 | 25 | 3 | -17 | -2 | · | ·
CCC(=O)N1CCN(c2ccc(NC(=O)COc3ccccc3Cl)cc2)CC1 | 30 | 7 | 6 | 8 | 4 | 50* | 6 | 29
CC1=C(C(=O)OCc2ccc3c(c2)OCO3)C(c2ccc(Cl)cc2)NC(=O)N1 (stereo unspecified) | 59* | 65* | -7 | 62 | 75* | 48* | 29* | 37
CCN1/C(=C/c2ccc3cc(C)ccc3[n+]2CC)Sc2cc(C)c(C)cc21 | 30 | 56 | 91* | 68 | 32 | 78* | 8 | 64*
Cc1ccc(-c2onc(C)c2C)cc1S(=O)(=O)N1CCOc2ccccc21 | 28 | 24 | 45 | -3 | 0 | 59* | -3 | 16
COc1cccc(N(C(=O)c2snc(C(N)=O)c2N)C(C(=O)NCC2CCCO2)c2cccs2)c1 (stereo unspecified) | -16 | -2 | -3 | -10 | 1 | 13 | · | ·
CC(C)c1ccc(NC(=O)c2ccc(-c3ccnn3C)c3ccoc23)cc1 | · | -38 | · | -13 | -19 | · | · | ·
Cc1cc(CNC(=O)c2cccc([N+](=O)[O-])c2C)c2ccccc2n1 | 27 | 34 | 38 | 39 | 30 | 64* | 4 | 55*
CC(=O)c1ccc(OCC(=O)Nc2cccc(S(=O)(=O)N3CCCC3)c2)cc1 | 21 | 30 | 24 | 10 | 4 | 43* | -8 | 13
C=CCN(CC#Cc1ccccc1)Cc1ccc(OC)cc1 | 9 | · | · | · | · | -13 | · | ·
CC(C)Oc1ncnc2c1[nH]c1ccccc12 | 2 | -12 | 12 | 16 | -9 | 38* | -53 | 25
CC1CCC2(CC1)CCN(CCCOC(=O)Nc1cccc(C(F)(F)F)c1)C2=O (stereo unspecified) | -6 | · | · | · | · | 27 | · | ·
Cc1cc(C(F)(F)F)c(C#N)c(SCC(=O)Nc2nc3ccccc3s2)n1 | 10 | 41 | 16 | 32 | 20 | 56* | 21* | 57*
Cc1cccc(N2CCN(C(=O)C3CCC(CNS(=O)(=O)c4cccs4)CC3)CC2)c1C (stereo unspecified) | -3 | 4 | 29 | 2 | -4 | 51* | 6 | 32
CCCOc1ccc(/C=N/NC(=S)Nc2ccccc2[N+](=O)[O-])c(O)c1 | 52* | · | 82* | · | · | 73* | 73* | 83*
Cc1cc(C)n(Cc2ccc(NC(=O)c3ccc(COc4ccccc4Br)cc3)cc2)n1 | 25 | 37 | 2 | 21 | 22 | 63* | -7 | 26
COc1ccc(C(C)=O)cc1CSc1nnc(Nc2ccc(C)cc2)s1 | 17 | 19 | 4 | -18 | 11 | 42* | 10 | 21
SMILES | SRC2 inh | SRC3 inh | Gli-Sufu block | NR5A2 inv ag | SRC1 inh | COUP-TFII inh | Gal4-VP16 ctr | NR2F2 inh conf
COC(=O)N(C)c1nc2ccccc2s1 | -30 | -18 | 3 | -18 | -44 | -35 | · | ·
O=S1(=O)c2c(cccc2N2CC[C@@H](O)C2)O[C@H]2CCN1C2 | 12 | · | · | · | · | -5 | · | ·
COc1ccc(-n2ncc3c(N4CCC(C)CC4)ncnc32)cc1 | -27 | -86 | -47 | -64 | -71 | -16 | · | ·
O=c1cccc2n1Cc1cc3ccccc3nc1-2 | -65 | -73 | -62 | -107 | -83 | -58 | · | ·
Cc1cccc(OCCCC(=O)Nc2ccc(Cl)c(S(=O)(=O)N3CCOCC3)c2)c1 | -21 | 28 | -3 | 18 | -12 | 39* | 11 | 39*
Cc1cc(C)cc(-c2nnc(SCc3ccc(C(=O)O)cc3)o2)c1 | -6 | -12 | -1 | -10 | 3 | 11 | · | ·
Cc1ccc(Cl)cc1N1CCN(C(=O)CN(C2CCCCC2)S(C)(=O)=O)CC1 | 9 | -9 | 34 | 12 | -4 | 40* | 3 | 13
CCc1ccc(OCC(=O)Nc2ccncc2)cc1 | 21 | 12 | 0 | 18 | 4 | 6 | · | ·
CCCC(=O)NC(NC(=S)Nc1c(C)n(C)n(-c2ccccc2)c1=O)C(Cl)(Cl)Cl (stereo unspecified) | 13 | 1 | 2 | 13 | 0 | 2 | · | ·
Nc1nc(NCc2ccco2)nc(N2CCCCCC2)c1[N+](=O)[O-] | 20 | 38 | 22 | -5 | -8 | 48* | 2 | 23
CCCCOCCCNC(=O)C[C@H]1C(=O)N(Cc2ccc(OC)cc2)C2=CCCC[C@@]21C(=O)OCC | -27 | · | · | · | · | 6 | · | ·
Cc1ccc(C(=O)O/N=C(\N)c2ccccn2)cc1C | 42 | -11 | 42 | -11 | -34 | 50* | -70 | -1
CC(=O)Nc1ccc(C(=O)Nc2cccc(S(=O)(=O)N(C)c3ccccc3)c2)cc1 | 3 | -21 | -22 | 11 | -22 | 16 | · | ·
COc1cccc(NC(=O)CN(c2cccc(OC)c2)S(C)(=O)=O)c1 | -12 | 9 | 4 | -9 | -3 | -7 | · | ·
S=C(NCCSCc1ccc(Cl)cc1Cl)Nc1ccccc1 | 14 | 14 | -2 | 16 | -21 | 10 | · | ·
CCCOC(=O)c1ccc(OCC(O)Cn2c(C)nc3ccccc32)cc1 (stereo unspecified) | 22 | 10 | 29 | 23 | 16 | 39* | -43 | 30
